Screening results (PubChem BioAssay)
The list is not random: actives were taken first. Their share in the collection is about 7.9%.
HT1080 IDH1KD tx – toxicity to HT-1080 IDH1 knockdown cells (counter line). HT-1080 IDH1 knockdown viability, ATP luminescence, 48 h. Potency, µM (highest dose often 46.1 µM), for inactives: top-dose activity, negative = toxicity, usual class: cytotoxic. 360,000 compounds, 2% hits. AID 686971;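 note: 0% = DMSO wells and -100% = cell-free medium wells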
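CellTiter-Glo luminescence after 48 h compound exposure at 37 degrees C of IDH1-knockdown HT-1080 cells in 5% FBS RPMI. %Activity scaled between DMSO wells and cell-free media wells, with curves fitted and assigned curve classes.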
KB-V1 cytotox – KB-V1 MDR subline cytotoxicity | KB-V1 MDR cells viability, CellTiter-Glo, 72 h | Potency, µM (top dose mostly 46.1 µM), usual class: cytotoxic | 400,000 compounds, 3.4% hits | AID 1347076; note: % is set by controls: 0 for no effect and ±100 for the full control effect; nearly all actives have a fitted effect of over 60% in size
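In this primary screen, KB-V1 cells overexpressing P-gp are incubated with library compounds (lowest to highest concentration) for 72 h at 37 degrees C before a luminescent ATP viability read.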
HT1080-NT tox – kills 2HG-producing HT-1080-NT fibrosarcoma cells; HT-1080-NT fibrosarcoma viability, CellTiter-Glo ATP luminescence, 48 h; Potency, µM (doses to about 46.1 µM), for inactives: at the highest dose activity, negative = less viability, actives largely listed as cytotoxic; 360,000 compounds, 1.6% hits; AID 686970;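 note: NT is the 2HG producing partner of a matched IDH1 knockdown line; 0% = DMSO-treated cells and -100% = media-only wells without cells; nearly all actives have a fitted effect of over 55% in size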
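Compounds were tested in concentration-response format on HT-1080-NT cells for 48 hours at 37 degrees C. Cell viability came from CellTiter-Glo luminescence; curves were classified by r2, response magnitude and activity.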
SW480 rereplic – DNA re-replication induction in SW480 cells; SW480 DNA re-replication, Hoechst DNA content imaging, 48 h; AID 624297; 340,000 compounds, 1.8% hits; Potency, µM (titrated, usually from 46.1 µM), for the others: at the top dose re-replication activation, actives largely listed as activators; note: % of control where 0% means no effect; nearly all actives have a fitted effect of over 55% in size
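Image-based DNA-content assay: after two days of treatment, nuclei were labelled with the DNA dye Hoechst and imaged, and hits were compounds raising the count of nuclei showing high fluorescence intensity.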
KB-3-1 cytotox – kills parental KB-3-1 adenocarcinoma cells | AID 1347075 | Potency, µM (top dose mostly 46.1 µM), hits mostly cytotoxic | 400,000 compounds, 1.4% hits | KB-3-1 viability, CellTiter-Glo ATP luminescence, 72 h; note: % is set by controls: 0 for no effect and ±100 for the full control effect; nearly all actives have a fitted effect of over 60% in size
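Cytotoxicity in the drug-sensitive parental line KB-3-1 was scored as loss of CellTiter-Glo luminescence following 72 h incubation with compound. Values come from curve fitting of normalized concentration-response data.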
MCF10A rerep – induces DNA re-replication in MCF 10a normal breast cells. MCF 10A DNA re-replication, Hoechst nuclear intensity, 48 h. Potency, µM (top dose mostly 46.1 µM), for inactives: at the top dose activity, positive = re-replication, actives largely listed as activators. 350,000 compounds, 2.9% hits. AID 624296; note: % of control where 0% means no effect; nearly all actives have a fitted effect of over 50% in size
The depositor's hits bear a star; ! = a repeat was not active; [ ] = another dose, or the depositor's remark. Calls come from the whole dose curve; as a rule, active = well fitted curve in the direction sought with a large enough effect; inconclusive = small, poorly fitted or top-dose-only effect, or another doubt; inactive = no such curve, though single readings can be large; an effect the other way counts as inactive or inconclusive. Potency is the fitted concentration of half-maximal effect.

Results for O=S(=O)(NCC1CCCO1)c1ccccc1F (configuration not stated) ?
HT1080 IDH1KD tx: 11%; KB-V1 cytotox: inactive; HT1080-NT tox: 12%; SW480 rereplic: -7%; KB-3-1 cytotox: inactive; MCF10A rerep: -7%

What do the screens show for `COc1cccc(-n2c(=O)c3c4c(sc3n(Cc3ccc(C)cc3)c2=O)CCCC4)c1`?
KB-V1 cytotox: inactive; KB-3-1 cytotox: inactive

Results for CN1CCN(S(=O)(=O)c2cccc(C(=O)N(C)Cc3c(F)cccc3Cl)c2)CC1 ?
HT1080 IDH1KD tx: -1%; KB-V1 cytotox: inactive; HT1080-NT tox: -4%; SW480 rereplic: inconclusive; KB-3-1 cytotox: inactive; MCF10A rerep: 8%

What do the screens show for `COC1CCC2(C)C(=CCC3C4CC(O)CC4(C)CCC32)C1` (configuration not stated)?
HT1080 IDH1KD tx: -2%; KB-V1 cytotox: 18µM*; HT1080-NT tox: -3%; SW480 rereplic: -2%; KB-3-1 cytotox: inactive; MCF10A rerep: 12%

How did CCc1c(C(=O)N2CCOCC2)csc1C do in these assays?
HT1080 IDH1KD tx: 11%; KB-V1 cytotox: inactive; HT1080-NT tox: 5%; SW480 rereplic: -12%; KB-3-1 cytotox: inactive; MCF10A rerep: 1%

How did C(=C\c1nccc2c1[nH]c1ccccc12)/c1ccccc1 do in these assays?
HT1080 IDH1KD tx: inconclusive; KB-V1 cytotox: inactive; HT1080-NT tox: inconclusive; SW480 rereplic: 12µM*; KB-3-1 cytotox: inconclusive; MCF10A rerep: inconclusive

Results for COc1cc(OC)c2c(-c3ccccc3)cc(=O)oc2c1C(CCN1CCOCC1)c1ccc2c(c1)OCO2 (configuration not stated) ?
HT1080 IDH1KD tx: inconclusive; KB-V1 cytotox: inactive; HT1080-NT tox: 23µM*; SW480 rereplic: -12%[9.22 µM]; KB-3-1 cytotox: inactive; MCF10A rerep: inconclusive

What do the screens show for `O=C(COC(=O)C1=NNC(=O)CC1)NCCc1ccccc1`?
HT1080 IDH1KD tx: 0%; KB-V1 cytotox: inactive; HT1080-NT tox: 9%; SW480 rereplic: -95%; KB-3-1 cytotox: inactive; MCF10A rerep: -20%

Results for Cc1ccnc(NC(=O)c2cccc(S(=O)(=O)NCc3ccccc3)c2)c1 ?
HT1080 IDH1KD tx: 3%; KB-V1 cytotox: inactive; HT1080-NT tox: -1%; SW480 rereplic: -1%; KB-3-1 cytotox: inactive; MCF10A rerep: 10%

How did Cn1cnc([N+](=O)[O-])c1Sc1ncnc2nc[nH]c12 do in these assays?
HT1080 IDH1KD tx: 4.1µM*; KB-V1 cytotox: inconclusive; HT1080-NT tox: 4.1µM*; SW480 rereplic: 6%; KB-3-1 cytotox: 1.8µM*; MCF10A rerep: inconclusive

Results for CCC(C)(C)c1ccc(OCCCC[n+]2cccc(C)c2C)c(C(C)(C)CC)c1 ?
HT1080 IDH1KD tx: 21µM*; KB-V1 cytotox: inactive; HT1080-NT tox: 15µM*; SW480 rereplic: 16%; KB-3-1 cytotox: inconclusive; MCF10A rerep: 30%

What do the screens show for `Clc1cc(Cl)c(Cl)cc1Cl`?
HT1080 IDH1KD tx: 2%; KB-V1 cytotox: inactive; HT1080-NT tox: 8%; SW480 rereplic: 2%; KB-3-1 cytotox: inactive; MCF10A rerep: 2%

Results for Cc1ccc(NCc2nc3ccccc3n2CCOc2ccccc2)cc1 ?
HT1080 IDH1KD tx: 6%; KB-V1 cytotox: 23µM*!; HT1080-NT tox: 8%; SW480 rereplic: 6%; KB-3-1 cytotox: 16µM*!; MCF10A rerep: 18%

How did COc1cccc(NC(=O)CN(C)CC(=O)c2c(C)[nH]c3ccccc23)c1 do in these assays?
HT1080 IDH1KD tx: -1%; KB-V1 cytotox: inactive; HT1080-NT tox: -2%; SW480 rereplic: -15%; KB-3-1 cytotox: inactive; MCF10A rerep: 5%
